# In PubChem BioAssay (EPA / NIEHS):
# Calls of active or inactive are those of the source. Rule for the calls: active = hit-call score of the fitted dose curve at least 0.9, where 1 is the maximum; inactive = score below 0.9.
# Columns and labels:
# [1] = read-out: Human Leukocyte Antigen - DR isotype (HLADR), HLA-DRA (gene 3122); assay: BSK_BE3C_HLADR: BioMAP Diversity Plus: BE3C Assay for Human Leukocyte Antigen - DR isotype (HLADR) Biomarker Activity (AID 2283032); settings: primary human bronchial epithelial cells; actives raise or lower the signal
# Summary of the method: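 Chemicals are dosed onto BE3C bronchial epithelial cultures of human origin and left 24 h. HLA-DR is then measured by ELISA, and the endpoint is fitted in both directions using DMSO as the activity baseline.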
# [2] = read-out: Vascular cell adhesion molecule 1 (VCAM1), VCAM1 (gene 7412); assay: BSK_4H_VCAM1: BioMAP Diversity Plus: 4H Assay for Vascular cell adhesion molecule 1 (VCAM1) Biomarker Activity (AID 2283033); settings: primary human endothelial cells (HUVEC); actives raise or lower the signal;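 for outcome: cell-surface VCAM-1 protein measured by ELISA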
# Summary of the method: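 Chemicals are added to primary human umbilical vein endothelial cells. After 24 h, VCAM-1 levels are measured by ELISA. Values come from bidirectional fitting referenced to DMSO.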
# [3] = read-out: Interferon-gamma inducible Protein 10 (IP10), CXCL10 (gene 3627); assay: BSK_BE3C_IP10: BioMAP Diversity Plus: BE3C Assay for Interferon-gamma inducible Protein 10 (IP10) Biomarker Activity (AID 2283034); settings: primary human bronchial epithelial cells; actives raise or lower the signal
# Summary of the method: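 IP-10 quantified by ELISA serves as the endpoint. Cells: primary human bronchial epithelium, read 24 h after compound addition. Activity is derived by bidirectional fitting with DMSO as negative control.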
# [4] = read-out: Monokine induced gamma interferon (MIG), CXCL9 (gene 4283); assay: BSK_BE3C_MIG: BioMAP Diversity Plus: BE3C Assay for Monokine induced gamma interferon (MIG) Biomarker Activity (AID 2283035); settings: primary human bronchial epithelial cells; actives raise or lower the signal;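 for outcome: MIG protein measured by ELISA in BE3C cultures after 24 h of dosing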
# Summary of the method: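 hu bronchial epithelial 1° cells, 24 h cpd; MIG by ELISA; bidirectional fit, DMSO = baseline.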
# [5] = read-out: Transforming growth factor beta 1 (TGFb1), TGFB1 (gene 7040); assay: BSK_BE3C_TGFb1: BioMAP Diversity Plus: BE3C Assay for Transforming growth factor beta 1 (TGFb1) Biomarker Activity (AID 2283036;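 for outcome: TGF-b1 protein level measured by ELISA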); settings: primary human bronchial epithelial cells; actives raise or lower the signal
# Summary of the method: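 Bronchial epithelial primary cells are treated with test chemical, then TGF-b1 is quantified by ELISA after 24 hours. Values derive from bidirectional fitting against DMSO, with cytotoxicity checked by SRB staining in parallel cultures.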
# [6] = read-out: Plasminogen activator inhibitor-1 (PAI1), SERPINE1 (gene 5054); assay: BSK_BE3C_PAI1: BioMAP Diversity Plus: BE3C Assay for Plasminogen activator inhibitor-1 (PAI1) Biomarker Activity (AID 2283037); settings: primary human bronchial epithelial cells; actives raise or lower the signal
# Summary of the method: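 Values derive from bidirectional fitting against DMSO baseline of PAI-1 levels, measured by ELISA in human bronchial epithelial cells 24 h after compound addition.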
# [7] = read-out: urokinase plasminogen activator (uPA), PLAU (gene 5328); assay: BSK_BE3C_uPA: BioMAP Diversity Plus: BE3C Assay for urokinase plasminogen activator (uPA) Biomarker Activity (AID 2283038); settings: primary human bronchial epithelial cells; actives raise or lower the signal;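 for outcome: uPA protein level quantified by ELISA in cell cultures; uPA read one day after compound addition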
# Summary of the method: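 Using confluent primary human lung bronchial epithelial cultures, we dosed chemicals, waited 24 h, then ran a uPA ELISA, fitting bidirectionally against DMSO.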
# [8] = read-out: Urokinase-type plasminogen activator receptor (uPAR), PLAUR (gene 5329); assay: BSK_BE3C_uPAR: BioMAP Diversity Plus: BE3C Assay for Urokinase-type plasminogen activator receptor (uPAR) Biomarker Activity (AID 2283039); settings: primary human bronchial epithelial cells; actives raise or lower the signal;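 for outcome: uPAR protein level measured by ELISA on the cells; cells exposed to compound for one day before measurement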
# Summary of the method: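 Steps: dose human primary bronchial epithelial cells, incubate 24 h, measure uPAR by ELISA, then fit gain- or loss-of-signal response bidirectionally relative to DMSO.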
# [9] = read-out: Interleukin-6 (IL6), IL6 (gene 3569); assay: BSK_CASM3C_IL6: BioMAP Diversity Plus: CASM3C Assay for Interleukin-6 (IL6) Biomarker Activity for (AID 2283040); settings: primary human coronary artery smooth muscle cells; actives raise or lower the signal
# [10] = read-out: Tissue plasminogen activator (tPA), PLAT (gene 5327); assay: BSK_BE3C_tPA: BioMAP Diversity Plus: BE3C Assay for Tissue plasminogen activator (tPA) Biomarker Activity (AID 2283041); settings: primary human bronchial epithelial cells; actives raise or lower the signal;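 for outcome: tPA level quantified by ELISA one day after compound addition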
# Summary of the method: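 Gain- or loss-of-signal in tPA, measured by ELISA, derived by bidirectional fitting against DMSO. Cells: human primary bronchial epithelial; read at 24 h after chemical dosing.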
# [11] = read-out: Interleukin-8 (IL8), CXCL8 (gene 3576); assay: BSK_CASM3C_IL8: BioMAP Diversity Plus: CASM3C Assay for Interleukin-8 (IL8) Biomarker Activity (AID 2283042); settings: primary human coronary artery smooth muscle cells; actives raise or lower the signal;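 note: IL-8 protein level quantified by ELISA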
# [12] = read-out: Human Leukocyte Antigen - DR isotype (HLADR), HLA-DRA (gene 3122); assay: BSK_CASM3C_HLADR: BioMAP Diversity Plus: CASM3C Assay for Human Leukocyte Antigen - DR isotype (HLADR) Biomarker Activity (AID 2283043); settings: primary human coronary artery smooth muscle cells; actives raise or lower the signal;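 note: cell-surface HLA-DR protein level quantified by ELISA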
# [13] = read-out: Macrophage colony-stimulating factor (MCSF), CSF1 (gene 1435); assay: BSK_CASM3C_MCSF: BioMAP Diversity Plus: CASM3C Assay for Macrophage colony-stimulating factor (MCSF) Biomarker Activity (AID 2283044); settings: primary human coronary artery smooth muscle cells; actives raise or lower the signal;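 note: M-CSF protein amount quantified by ELISA after 24 h exposure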
# [14] = read-out: Low-density lipoprotein receptor (LDLR), LDLR (gene 3949); assay: BSK_CASM3C_LDLR: BioMAP Diversity Plus: CASM3C Assay for Low-density lipoprotein receptor (LDLR) Biomarker Activity (AID 2283045); settings: primary human coronary artery smooth muscle cells; actives raise or lower the signal;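 note: LDLR protein level on the cell surface quantified by ELISA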
# [15] = read-out: Monocyte Chemoattractant Protein-1 (MCP1), CCL2 (gene 6347); assay: BSK_CASM3C_MCP1: BioMAP Diversity Plus: CASM3C Assay for Monocyte Chemoattractant Protein-1 (MCP1) Biomarker Activity (AID 2283046); settings: primary human coronary artery smooth muscle cells; actives raise or lower the signal;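 note: MCP-1 level quantified by ELISA 24 h after dosing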
# [16] = BSK_CASM3C_Proliferation: Cell Proliferation Assessment in the BioMAP Diversity Plus: CASM3C Assay (AID 2283047); settings: primary human coronary artery smooth muscle cells;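 note: sulforhodamine B total protein stain as relative cell number at 560 nm; sub-confluent cells exposed 48 h before staining; fitted both ways against DMSO so gain or loss of cell number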
# [17] = read-out: Monokine induced gamma interferon (MIG), CXCL9 (gene 4283); assay: BSK_CASM3C_MIG: BioMAP Diversity Plus: CASM3C Assay for Monokine induced gamma interferon (MIG) Biomarker Activity (AID 2283048); settings: primary human coronary artery smooth muscle cells; actives raise or lower the signal;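 note: MIG protein level measured by ELISA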
# [18] = read-out: serum amyloid A (SAA), SAA1 (gene 6288); assay: BSK_CASM3C_SAA: BioMAP Diversity Plus: CASM3C Assay for serum amyloid A (SAA) Biomarker Activity (AID 2283049); settings: primary human coronary artery smooth muscle cells; actives raise or lower the signal;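 note: SAA protein level quantified by ELISA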
# [19] = BSK_CASM3C_SRB: Viability Assessment in the BioMAP Diversity Plus: CASM3C Assay (AID 2283050); settings: primary human coronary artery smooth muscle cells;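 note: total protein by SRB staining as cytotoxicity measure in parallel cultures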
# [20] = read-out: Thrombomodulin, THBD (gene 7056); assay: BSK_CASM3C_Thrombomodulin: BioMAP Diversity Plus: CASM3C Assay for Thrombomodulin Biomarker Activity (AID 2283051); settings: primary human coronary artery smooth muscle cells; actives raise or lower the signal;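 note: thrombomodulin protein level measured by ELISA 24 h after dosing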
compound,measurement,setting,value
Cc1[nH]nc2c1N=C(c1ccccc1Cl)c1cc([N+](=O)[O-])ccc1N2,AC50,[1],10.3 µM (active)
same,AC50,[2],2.56 µM (active)
same,AC50,[3],12.2 µM (active)
same,AC50,[4],19.3 µM (active)
same,AC50,[5],21.6 µM (active)
same,AC50,[6],1.62 µM (active)
same,outcome,[7],inactive
same,outcome,[8],inactive
same,outcome,[9],inactive
same,AC50,[10],20 µM (active)
same,outcome,[11],inactive
same,AC50,[12],8.7 µM (active)
same,AC50,[13],0.581 µM (active)
same,outcome,[14],inactive
same,outcome,[15],inactive
same,AC50,[16],0.807 µM (active)
same,AC50,[17],7.47 µM (active)
same,AC50,[18],0.641 µM (active)
same,outcome,[19],inactive
same,outcome,[20],inactive
Cc1ccc(N=Nc2c(O)ccc3ccccc23)c(C)c1,AC50,[1],10 µM (active)
same,AC50,[2],9.98 µM (active)
same,AC50,[3],3.88 µM (active)
same,outcome,[4],inactive
same,outcome,[5],inactive
same,AC50,[6],10 µM (active)
same,AC50,[7],10 µM (active)
same,outcome,[9],inactive
same,outcome,[10],inactive
same,outcome,[11],inactive
same,outcome,[12],inactive
same,outcome,[13],inactive
same,outcome,[14],inactive
same,outcome,[15],inactive
same,outcome,[16],inactive
same,outcome,[17],inactive
same,outcome,[18],inactive
same,outcome,[19],inactive
same,AC50,[20],8.07 µM (active)
CCCCc1oc2ccccc2c1C(=O)c1cc(I)c(OCCN(CC)CC)c(I)c1,AC50,[1],15.1 µM (active)
same,AC50,[2],19.6 µM (active)
same,AC50,[3],12 µM (active)
same,AC50,[4],23.3 µM (active)
same,AC50,[5],12.2 µM (active)
same,AC50,[6],18.8 µM (active)
same,AC50,[7],20.1 µM (active)
same,AC50,[8],20.6 µM (active)
same,AC50,[9],27.8 µM (active)
same,AC50,[10],9.06 µM (active)
same,AC50,[11],23.9 µM (active)
same,AC50,[12],5.94 µM (active)
same,AC50,[13],22 µM (active)
same,AC50,[14],27.2 µM (active)
same,AC50,[15],25.1 µM (active)
same,AC50,[16],8.1 µM (active)
same,AC50,[17],24 µM (active)
same,AC50,[18],12.4 µM (active)
same,AC50,[19],18.9 µM (active)
same,AC50,[20],27.9 µM (active)
O=C1c2ccc(O)c(O)c2C(=O)c2c(O)ccc(O)c21,outcome,[1],inactive
same,outcome,[2],inactive
same,outcome,[3],inactive
same,outcome,[4],inactive
same,outcome,[5],inactive
same,outcome,[6],inactive
same,outcome,[7],inactive
same,outcome,[9],inactive
same,outcome,[10],inactive
same,outcome,[11],inactive
same,outcome,[12],inactive
same,outcome,[13],inactive
same,outcome,[14],inactive
same,outcome,[15],inactive
same,AC50,[16],0.0041 µM (active)
same,outcome,[17],inactive
same,outcome,[18],inactive
same,outcome,[19],inactive
same,outcome,[20],inactive
COCN(COC)c1nc(N(COC)COC)nc(N(COC)COC)n1,outcome,[1],inactive
same,outcome,[2],inactive
same,outcome,[3],inactive
same,outcome,[4],inactive
same,outcome,[5],inactive
same,outcome,[6],inactive
same,outcome,[7],inactive
same,outcome,[8],inactive
same,outcome,[9],inactive
same,outcome,[10],inactive
same,outcome,[11],inactive
same,outcome,[12],inactive
same,outcome,[13],inactive
same,outcome,[14],inactive
same,outcome,[15],inactive
same,outcome,[16],inactive
same,outcome,[17],inactive
same,outcome,[18],inactive
same,outcome,[19],inactive
same,outcome,[20],inactive
